From PubChem BioAssay
esBAF inh: Bmi1 luciferase reporter increase in mESCs, primary screen, esBAF inhibitor project, mouse ES cells, Bmi1 luciferase knock-in, single point | 24 h; 100% = twice the neutral-well signal | reporter increase, % at 12.5 µM | hit rate 2% among 350,000 | AID 602393, 2012; in the data active means activation above about 40%; inconclusive means no clear call, values can overlap the other calls;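 further: 0% = median of the plate's neutral control wells and 100% = double that signal; a rise in the Bmi1 reporter signal indicates esBAF inhibition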
Wnt bcat act: Wnt/beta-catenin pathway activators, primary screen, cell-based, plate reader, single point; Wnt/beta-catenin reporter cell assay, activator; activation, % at 9.35 µM; hit rate 1.2% among 300,000; in the data active means activation above about 30%, passing the limit was not always enough; inconclusive means no clear call, values can overlap the other calls;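 further: 0% = neutral control wells and 100% = positive control wells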
HSF1 inhib: HSF1 inhibitors in luciferase reporter cells, primary screen, cell-based, NIH3T3, luminescence; activity change, negative = inhibition, % at 7.5 µM (by protocol); hit rate 0.77% among 300,000; NIH3T3-HGL HSE-luciferase, MG132-induced, luminescence 8 h; active compounds read low;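 active means more than half of replicate wells show activity change below -50%, luminescence cut by over half; inconclusive means some wells, but at most half, below -50%; inactive means no replicate well below -50%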;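 further: luciferase reports HSF-1 transcriptional activity via heat shock element; 0% = median of DMSO wells and -100% = zero luminescence signal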
MITF TRPM1 HTS: activators of MITF-driven TRPM1 promoter reporter, primary screen, cell-based, SK-MEL-5, luciferase, single point. SK-MEL-5 TRPM1-promoter luciferase, 24 h; % of positive control, neutral wells = 0. hit rate 0.75% among 300,000. activation, % at 12.5 µM. AID 588334, 2011;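 active means mean activation of at least 80% with every replicate also reaching 80%; inconclusive means mean reaches 80% but some replicate falls short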;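 further: 0% = neutral control wells and 100% = parthenolide positive control wells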
HSF-1 act: HSF-1 activators, primary screen, NIH3T3-HGL cells, MG132 stress, luminescence, single point | NIH3T3-HGL HSF-1 luciferase reporter, 8 h; 100% = twice DMSO control signal | activation, % at 9 µM | hit rate 1.7% among 300,000 | AID 504408, 2011;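 active means mean replicate activation of at least 50% with a set share of replicates each reaching 50%; inconclusive means only one of those two conditions met; inactive means mean below 50% and too few replicates reaching it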;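 further: 0% = median of the neutral control wells and 100% = twice that signal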
Starred values were filed as active, the others as inactive. Compounds with a hit are over-represented: about 3.9% of the library has one in this group of screens.

How did O=C(NC[C@@H]1[C@@H](c2ccccc2)[C@H](CO)N1Cc1ccccn1)C1CCCC1 do in these assays?
esBAF inh: -7.4

What do the screens show for `COc1ccc(NC(=O)c2sccc2C)c([N+](=O)[O-])c1`?
esBAF inh: 54.6*; Wnt bcat act: -2.1; HSF1 inhib: 43.3; MITF TRPM1 HTS: 51.4; HSF-1 act: 74.2*

How did CCOc1ccc(NCc2nnc(SCC(=O)Nc3cc(C)on3)n2-c2ccc(OC)cc2)cc1 do in these assays?
esBAF inh: 4.1; HSF1 inhib: -79.6*; HSF-1 act: -82.6

What do the screens show for `CCCC(=O)Nc1ccc2c(c1)OC[C@H](C)N(C(=O)CN(C)C)C[C@@H](C)[C@@H](OC)CN(C)C2=O`?
esBAF inh: 2.4

Results for O=C(Nc1ccccc1F)N[C@H]1CC[C@@H](CCNC(=O)C2CCCC2)O[C@H]1CO ?
esBAF inh: 6.4

Results for O=C(c1cc(COc2cccc(C(F)(F)F)c2)on1)N1CCCC1 ?
esBAF inh: 69.7*; Wnt bcat act: -0.5

What do the screens show for `COc1ccc(CCNC(=O)C2CC(c3cccc([N+](=O)[O-])c3)=NO2)cc1` (stereo unspecified)?
esBAF inh: 70.0*; Wnt bcat act: 14.7; HSF1 inhib: 19.9; MITF TRPM1 HTS: 75.5; HSF-1 act: 25.0

Results for C[C@H](CO)N1C[C@H](C)[C@H](CN(C)C)Oc2ncc(C3=CCCC3)cc2C1=O ?
esBAF inh: 0.6

What do the screens show for `Cc1csc(N/N=C/c2ccc([N+](=O)[O-])cc2)n1`?
esBAF inh: 52.6*; Wnt bcat act: 11.8; HSF1 inhib: -5.5; HSF-1 act: -10.6

Results for Cc1cc(C(=O)Nc2ccc(S(=O)(=O)Nc3onc(C)c3C)cc2)c(C)o1 ?
esBAF inh: -14.3; Wnt bcat act: -3.0; HSF1 inhib: -4.4; MITF TRPM1 HTS: -6.6; HSF-1 act: -0.2

What do the screens show for `CC(C)(C)c1nn(-c2ccccc2)c2[nH]c(=O)c(CNc3ccc4c(c3)OCCO4)cc12`?
esBAF inh: -38.9; HSF1 inhib: -64.9*; MITF TRPM1 HTS: -40.0; HSF-1 act: -66.8

Results for C[C@H]1CN([C@@H](C)CO)C(=O)Cc2cc(NS(=O)(=O)c3cn(C)cn3)ccc2O[C@H]1CN(C)S(=O)(=O)c1ccc(F)cc1 ?
esBAF inh: -3.0

How did CCn1c(SCC(=O)c2ccccc2)nnc1-c1ccoc1C do in these assays?
esBAF inh: 19.3; HSF1 inhib: 28.9; MITF TRPM1 HTS: 13.0; HSF-1 act: 40.6

How did Clc1ccc2c(NCc3cccs3)ncnc2c1 do in these assays?
esBAF inh: 8.7; Wnt bcat act: -0.8; HSF1 inhib: -3.9; MITF TRPM1 HTS: -18.9; HSF-1 act: -0.2

How did Cc1noc(C)c1NC(=O)Nc1cccc2c1O[C@H](CN(C)C(=O)Nc1ccc(F)cc1)[C@H](C)CN([C@@H](C)CO)C2=O do in these assays?
esBAF inh: 3.5

Results for O=C(CCl)N1N=C(c2cccs2)CC1c1ccco1 (stereo unspecified) ?
Wnt bcat act: 0.9; HSF1 inhib: -94.0*; MITF TRPM1 HTS: -35.4; HSF-1 act: -94.9

Results for C[C@@H]1CCCCO[C@H](CN(C)C)[C@H](C)CN([C@@H](C)CO)C(=O)c2cc(NC(=O)c3ccccc3)ccc2O1 ?
esBAF inh: 3.0

How did Cc1c(C)n(CCc2ccccc2)c2ncnc(NCCCO)c12 do in these assays?
esBAF inh: inconclusive; Wnt bcat act: -0.5; HSF1 inhib: 12.2; MITF TRPM1 HTS: inconclusive; HSF-1 act: 31.6

Results for O=C(Nc1ccccc1N1CCCCC1)C1CCN(C(=O)c2ccc(Cl)cc2)CC1 ?
esBAF inh: -3.4; Wnt bcat act: -2.4; HSF1 inhib: -67.5*; MITF TRPM1 HTS: -5.4; HSF-1 act: -74.7

What do the screens show for `c1cncc(Nc2nc(-c3ccncc3)cs2)c1`?
esBAF inh: 3.7; HSF1 inhib: -2.5; MITF TRPM1 HTS: 51.0; HSF-1 act: -4.0

Results for Cc1ccc(N=CC2=C(O)CC(c3ccccc3Cl)CC2=O)cc1 (stereo unspecified) ?
Wnt bcat act: 5.3; HSF1 inhib: 4.5; HSF-1 act: 0.3

Results for CCOc1ccccc1C=NNc1ccc([N+](=O)[O-])cn1 ?
esBAF inh: -5.6; Wnt bcat act: -2.0; MITF TRPM1 HTS: -7.1

Results for Cc1ccc(NC(=O)/C=C/c2ccc3c(c2)OCO3)nc1 ?
Wnt bcat act: 30.2*; HSF1 inhib: 25.5; MITF TRPM1 HTS: inconclusive; HSF-1 act: 47.8

How did Cc1cccc(C(=O)NCC(=O)OCC(=O)c2cc(C)n(CC3CCCO3)c2C)c1 (stereo unspecified) do in these assays?
Wnt bcat act: -1.1; HSF1 inhib: -47.6; MITF TRPM1 HTS: 8.5; HSF-1 act: -51.5

What do the screens show for `Cc1ccc(O)c(C(=O)/C=C/c2ccc3c(c2)OCCCO3)c1`?
Wnt bcat act: 15.4; HSF1 inhib: 278.0; MITF TRPM1 HTS: 70.5; HSF-1 act: 447.6*

How did Cc1cnn(C(=S)NCc2ccc(Cl)cc2)c1 do in these assays?
Wnt bcat act: -1.6; HSF1 inhib: -3.6; HSF-1 act: 2.9

Results for CCCc1nnc(NC(=O)c2c(O)c3c([nH]c2=O)CCCC3)s1 ?
Wnt bcat act: -2.7; HSF1 inhib: -4.5; HSF-1 act: -12.3

How did CCOC(=O)CN1C(=O)S/C(=C/c2ccc3c(c2)n(C)c(=O)n3C)C1=O do in these assays?
esBAF inh: 45.8*; HSF1 inhib: -27.4; MITF TRPM1 HTS: 46.0; HSF-1 act: -44.0

What do the screens show for `O=C(OCc1nc2ccccc2s1)c1ccc(Br)s1`?
esBAF inh: 9.9; Wnt bcat act: 18.8; HSF1 inhib: -1.4; MITF TRPM1 HTS: -0.2; HSF-1 act: 34.9

How did C/C(CC(=O)Nc1ccc(Cl)cc1C(F)(F)F)=N\NC(=O)c1ccccn1 do in these assays?
Wnt bcat act: -0.9; HSF1 inhib: 27.0; MITF TRPM1 HTS: 9.7; HSF-1 act: 29.1

How did COc1ccc(N2C(=O)C(Cl)=C(Oc3cccc(OC)c3)C2=O)cc1 do in these assays?
esBAF inh: -8.5; HSF1 inhib: 69.9; MITF TRPM1 HTS: -19.5; HSF-1 act: 136.5*

How did S=C1Cc2ccccc2N1 do in these assays?
esBAF inh: -44.7; Wnt bcat act: -18.1; HSF1 inhib: -77.3*; MITF TRPM1 HTS: -90.4; HSF-1 act: -78.5

Results for COC(=O)c1ccc(-c2ccc(OC)c([C@H]3[C@H]4C=CC[C@@H](C)[C@@H]4C(=O)N3Cc3ccccc3)c2)cc1 ?
esBAF inh: 78.8*; Wnt bcat act: 2.3; HSF1 inhib: -6.3; MITF TRPM1 HTS: 26.4; HSF-1 act: -22.8

How did C[C@@H]1CN([C@H](C)CO)C(=O)c2cc(NC(=O)NC3CCCCC3)ccc2O[C@@H]1CN(C)S(=O)(=O)c1ccc(Cl)cc1 do in these assays?
esBAF inh: -0.2

What do the screens show for `CC(=O)C(/C=N/c1cc(-c2ccc(C)cc2)nn1-c1ccccc1)=C(\C)O`?
Wnt bcat act: 38.4*; HSF1 inhib: 14.2; MITF TRPM1 HTS: 41.9; HSF-1 act: 41.9
